Reference: PubChem BioAssay AID463200 (Sanford-Burnham Center for Chemical Genomics, 2010)
The list shows a part of the results. A number with no mark means an inactive call. Activity calls are given as the source filed them. Rule as the data show it: active = z-score above about 6.3; inactive = the rest.

Assay: AML12 hepatocyte cytotoxicity, counter-screen for hepatic lipid droplet formation project, imaging, DAPI nuclear morphology imaging (AID 463200);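 also: compound exposure lasted overnight at 37 °C before fixation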
Settings: AML12 mouse hepatocytes, at 5 µM, active compounds read high, cells fed 100 µM oleate overnight
For `COc1ccc(Cl)cc1NC(=O)CN(C)C(=O)CCCc1c[nH]c2ccccc12`, the z-score was 0.989. `CCc1ccc(NC(=O)C(C)OC(=O)/C=C/c2cccc([N+](=O)[O-])c2)cc1` (stereo unspecified) gave a z-score of 1.35. `COc1cccc(/C=C(/CC(=O)Nc2ccc(N3CCOCC3)cc2)c2nc3ccccc3s2)c1` showed a z-score of 0.0842. `CN(C)c1ccc(Nc2c3c4c(cccc4n(C)c2=O)C(=O)c2ccccc2-3)cc1` gave a z-score of 0.335. `COc1ccc(OC)c(-c2csc(-c3cccs3)n2)c1` showed a z-score of -0.885. Work on `COCCCNC(=O)CN1C(=O)CSc2ccc(S(=O)(=O)N3CCOCC3)cc21` yielded a z-score of -0.296. `CC(C)(C)NC(=O)Cn1cnc2cc([N+](=O)[O-])ccc2c1=O` showed a z-score of -1.05. Work on `CCCCN1C(=O)/C(=C/C=C2/C=Cc3ccccc3N2CC)SC1=S` yielded a z-score of -0.15. With `CC(NC(=O)c1cccc2ccccc12)c1ccc2c(c1)CCCC2` (stereo unspecified) the z-score was 8.48 (active). In the case of `O=C1Nc2ccc(Br)cc2/C1=N/N=C/C1=C(N2CCOCC2)C(=C\c2ccccc2)/CC1`, the z-score is reported as -1.9. Work on `Cn1c(=O)[nH]c(=O)c2c1nc(N1CCN(C(c3ccccc3)c3ccccc3)CC1)n2CCO` yielded a z-score of 0.0379. Compound `Cc1cc(C(=O)NC2CCCc3c2cnn3-c2cccc(C)c2C)c(C)o1` (stereo unspecified) has a z-score of 0.206. For `CCCN(CCC)c1ccc(C(O)c2nnc(-c3ccccc3)o2)cc1` (stereo unspecified), the z-score was -0.662. In the case of `O=C(CN1CCc2cc3c(cc2C1)OCCCO3)Nc1ccccc1`, the z-score is reported as 0.947. With `CCOc1ccc(CCNC(=O)Nc2ccccc2)cc1OCC` the z-score was -0.203. For `CCOC(=O)C1=C(CC)OC(N)=C(C#N)C1c1ccc(F)cc1F` (stereo unspecified), the z-score was -0.275. `CCCc1ccc(-c2csc(NC(=O)Cc3cccs3)n2)cc1` showed a z-score of -0.171. `CCOc1ccc(CCNC(=O)CCc2nnc3ccc(N4CCCC4)nn23)cc1OCC` gave a z-score of -0.773. Compound `COc1ccc(/C=C(\NC(=O)c2ccc(OCC(C)C)cc2)C(=O)OCc2ccco2)cc1` has a z-score of -0.0226. Work on `Cc1ccc(N2C(=O)C(NC(=O)c3c(F)cccc3F)(C(F)(F)F)C3=C2CC(C)(C)CC3=O)cc1` (stereo unspecified) yielded a z-score of -0.996. Compound `CCCN(CCC)c1nc2c(C)cccn2c(=O)c1/C=C1/SC(=S)N(Cc2ccco2)C1=O` has a z-score of -0.326. `O=[N+]([O-])c1ccccc1N/N=C1\CCc2ccccc21` gave a z-score of -0.00245. Compound `COc1ccc(C(C(=O)NC(C)(C)C)N(Cc2ccc(F)cc2)C(=O)CCC(=O)Nc2cc(C)on2)cc1` (stereo unspecified) has a z-score of -0.0925. Compound `Cc1c(C(=O)NCc2ccccc2)cnn1-c1ccccc1` has a z-score of -0.784. `Cc1cc(NC(=O)CSc2nc(C(C)C)nc3sc4c(c23)CCC(C)C4)no1` (stereo unspecified) showed a z-score of -0.355. `COc1cc(/C=N/NC(=O)Nc2ccccc2)ccc1OCCOc1ccccc1C` showed a z-score of 4.44.
